Assay results published in paper PMC7862700, “An all-to-all approach to the identification of sequence-specific readers for epigenetic DNA modifications on cytosine”.

Legend:
Test in all cases: DAPPL (digital affinity profiling via proximity ligation, sequencing); 10 mM Tris-HCl pH 7.5, 50 mM NaCl, 1 mM DTT, 4% glycerol, room temperature, 30 min; GST-TFs on glutathione beads, 16-mer random dsDNA library, 0.1% formaldehyde crosslink after washing; high values mean tight binding
FLI1 = biological target: T1, FLI1 (Homo sapiens, UniProt Q01543 1-452); details: protein: recombinant; tags: N-terminal GST; dsDNA, one strand shown
T1 sequence: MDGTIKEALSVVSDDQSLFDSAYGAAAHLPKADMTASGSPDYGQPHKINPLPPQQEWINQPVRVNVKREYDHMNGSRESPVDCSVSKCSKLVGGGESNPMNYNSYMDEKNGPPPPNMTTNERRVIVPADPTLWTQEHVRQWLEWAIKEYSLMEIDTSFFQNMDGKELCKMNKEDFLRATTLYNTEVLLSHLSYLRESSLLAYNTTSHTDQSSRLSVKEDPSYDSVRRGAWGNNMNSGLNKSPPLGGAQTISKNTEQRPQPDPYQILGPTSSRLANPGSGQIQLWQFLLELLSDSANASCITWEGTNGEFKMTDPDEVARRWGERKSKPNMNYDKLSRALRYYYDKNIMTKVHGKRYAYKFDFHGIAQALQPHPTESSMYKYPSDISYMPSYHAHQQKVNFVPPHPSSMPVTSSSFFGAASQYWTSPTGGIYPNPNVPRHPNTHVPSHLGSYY
Outline: (§1)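 Beads coated with glutathione captured GST-fused human transcription factors that had been expressed in yeast, and the factors were then given DNA barcodes and pooled with a tag-only sample. The pools were incubated with 200 nmole of a random double-stranded 16-mer DNA library in Tris/NaCl/DTT/glycerol buffer for 30 min at room temperature, washed, crosslinked with 0.1% formaldehyde and proximity-ligated with BsaI/T4 ligase at 37 °C for 1 h. PCR amplification and Illumina NextSeq500 sequencing came last. Binding signal is each hexamer's read frequency for a factor divided by its frequency for the tag-only sample.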

ELK1 = biological target: T2, ELK1 (Homo sapiens, UniProt P19419 1-428); details: protein: recombinant; tags: N-terminal GST; dsDNA, one strand shown
T2 sequence: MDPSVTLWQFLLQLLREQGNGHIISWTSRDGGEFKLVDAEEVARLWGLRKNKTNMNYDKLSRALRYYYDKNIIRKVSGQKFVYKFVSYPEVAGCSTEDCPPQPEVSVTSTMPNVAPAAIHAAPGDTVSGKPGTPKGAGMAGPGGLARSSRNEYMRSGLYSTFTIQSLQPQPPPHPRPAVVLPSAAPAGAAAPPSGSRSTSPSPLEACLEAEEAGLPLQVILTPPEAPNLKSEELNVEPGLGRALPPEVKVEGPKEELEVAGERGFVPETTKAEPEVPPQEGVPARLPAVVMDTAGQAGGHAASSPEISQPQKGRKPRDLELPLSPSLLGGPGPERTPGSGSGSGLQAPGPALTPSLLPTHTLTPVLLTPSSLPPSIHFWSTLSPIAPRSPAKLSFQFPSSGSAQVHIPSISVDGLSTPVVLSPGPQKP
Outline: as §1

GABPA = biological target: T3, GABPA (Homo sapiens, UniProt Q06546 1-454); details: protein: recombinant; tags: N-terminal GST; dsDNA, one strand shown
T3 sequence: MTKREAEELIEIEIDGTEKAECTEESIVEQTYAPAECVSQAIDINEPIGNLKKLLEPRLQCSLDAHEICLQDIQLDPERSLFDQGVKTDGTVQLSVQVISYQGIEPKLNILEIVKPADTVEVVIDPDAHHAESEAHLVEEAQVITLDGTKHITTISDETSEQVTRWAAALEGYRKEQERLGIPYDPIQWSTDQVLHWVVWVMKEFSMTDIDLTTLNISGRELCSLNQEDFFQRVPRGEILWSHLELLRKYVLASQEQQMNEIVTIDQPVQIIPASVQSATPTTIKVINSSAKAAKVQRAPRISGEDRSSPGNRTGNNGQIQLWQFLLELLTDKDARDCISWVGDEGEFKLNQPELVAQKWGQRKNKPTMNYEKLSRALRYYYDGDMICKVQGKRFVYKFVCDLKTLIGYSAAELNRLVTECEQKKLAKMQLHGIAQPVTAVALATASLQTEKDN
Outline: as §1

ERG = biological target: T4, ERG (Homo sapiens, UniProt P11308 1-479); details: protein: recombinant; tags: N-terminal GST; dsDNA, one strand shown
T4 sequence: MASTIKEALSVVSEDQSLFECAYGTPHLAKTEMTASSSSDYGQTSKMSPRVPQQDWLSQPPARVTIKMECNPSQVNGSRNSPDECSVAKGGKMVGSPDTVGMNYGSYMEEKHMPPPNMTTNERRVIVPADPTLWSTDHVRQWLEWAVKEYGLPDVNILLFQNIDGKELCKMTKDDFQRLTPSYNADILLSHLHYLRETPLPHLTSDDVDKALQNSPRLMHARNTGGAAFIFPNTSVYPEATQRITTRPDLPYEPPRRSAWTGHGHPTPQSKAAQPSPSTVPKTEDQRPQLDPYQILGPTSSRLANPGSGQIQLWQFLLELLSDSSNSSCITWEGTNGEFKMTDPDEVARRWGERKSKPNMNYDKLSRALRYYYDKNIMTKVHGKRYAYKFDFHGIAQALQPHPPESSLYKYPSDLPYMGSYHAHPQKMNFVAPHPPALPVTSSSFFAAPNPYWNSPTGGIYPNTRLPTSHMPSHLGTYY
Outline: as §1

ELF1 = ELF1 (Homo sapiens, UniProt P32519 1-619); details: protein: recombinant; tags: N-terminal GST; dsDNA, one strand shown
ELF1, sequence (P32519 whole entry): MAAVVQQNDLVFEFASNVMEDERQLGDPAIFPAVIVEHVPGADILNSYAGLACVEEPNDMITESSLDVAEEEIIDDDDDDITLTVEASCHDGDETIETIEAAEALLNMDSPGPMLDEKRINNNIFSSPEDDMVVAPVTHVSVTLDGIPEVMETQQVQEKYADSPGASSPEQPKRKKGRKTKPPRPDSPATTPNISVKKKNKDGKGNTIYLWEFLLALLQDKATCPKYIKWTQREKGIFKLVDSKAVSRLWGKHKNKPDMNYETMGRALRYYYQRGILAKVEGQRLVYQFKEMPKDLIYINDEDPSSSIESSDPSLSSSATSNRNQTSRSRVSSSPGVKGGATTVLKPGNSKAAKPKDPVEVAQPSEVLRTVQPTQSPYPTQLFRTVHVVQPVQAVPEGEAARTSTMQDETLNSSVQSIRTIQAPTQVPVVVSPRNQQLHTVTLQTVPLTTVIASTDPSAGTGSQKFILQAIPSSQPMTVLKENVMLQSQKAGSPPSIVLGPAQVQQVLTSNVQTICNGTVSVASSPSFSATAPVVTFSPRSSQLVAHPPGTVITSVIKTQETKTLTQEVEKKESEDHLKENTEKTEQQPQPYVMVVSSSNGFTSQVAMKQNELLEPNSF
Outline: as §1

EHF = biological target: T5, EHF (Homo sapiens, UniProt Q9NZC4 1-300); details: protein: recombinant; tags: N-terminal GST; dsDNA, one strand shown
T5 sequence: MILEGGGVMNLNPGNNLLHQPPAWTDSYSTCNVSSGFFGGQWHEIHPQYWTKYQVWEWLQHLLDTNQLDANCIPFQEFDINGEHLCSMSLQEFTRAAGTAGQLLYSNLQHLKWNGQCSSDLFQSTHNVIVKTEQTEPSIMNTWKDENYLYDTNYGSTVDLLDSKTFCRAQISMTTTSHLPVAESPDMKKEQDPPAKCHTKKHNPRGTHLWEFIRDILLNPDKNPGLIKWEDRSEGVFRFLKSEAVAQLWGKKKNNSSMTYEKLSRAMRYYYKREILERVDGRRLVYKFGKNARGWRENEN
Outline: as §1

SPI1 = SPI1 (Homo sapiens, UniProt P17947 1-270); details: protein: recombinant; tags: N-terminal GST; dsDNA, one strand shown
Outline: as §1

SPIB = SPIB (Homo sapiens, UniProt Q01892 1-262); details: protein: recombinant; tags: N-terminal GST; dsDNA, one strand shown
SPIB, sequence (Q01892 whole entry): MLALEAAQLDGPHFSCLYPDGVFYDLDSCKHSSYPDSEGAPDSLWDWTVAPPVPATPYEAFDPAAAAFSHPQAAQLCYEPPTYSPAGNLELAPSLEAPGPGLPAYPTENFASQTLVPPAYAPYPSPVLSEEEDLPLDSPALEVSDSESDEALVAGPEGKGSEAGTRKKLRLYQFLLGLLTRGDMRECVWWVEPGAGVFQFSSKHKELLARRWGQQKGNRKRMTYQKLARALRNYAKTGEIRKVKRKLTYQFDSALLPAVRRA
Outline: as §1

ELK3 = biological target: T6, ELK3 (Homo sapiens, UniProt P41970 1-407); details: protein: recombinant; tags: N-terminal GST; dsDNA, one strand shown
T6 sequence: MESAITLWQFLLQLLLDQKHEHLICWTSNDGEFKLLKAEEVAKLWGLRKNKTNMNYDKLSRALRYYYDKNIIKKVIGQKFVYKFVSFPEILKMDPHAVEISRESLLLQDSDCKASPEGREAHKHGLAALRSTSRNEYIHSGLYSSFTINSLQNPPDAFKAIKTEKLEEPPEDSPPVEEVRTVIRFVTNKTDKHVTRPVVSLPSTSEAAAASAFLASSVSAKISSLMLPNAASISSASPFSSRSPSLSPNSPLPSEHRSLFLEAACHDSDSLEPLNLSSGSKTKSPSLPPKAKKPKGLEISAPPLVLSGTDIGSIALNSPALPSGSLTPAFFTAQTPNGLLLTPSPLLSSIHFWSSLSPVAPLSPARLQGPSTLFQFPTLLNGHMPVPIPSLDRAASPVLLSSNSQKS
Outline: as §1

FEV = biological target: T7, FEV (Homo sapiens, UniProt Q99581 1-238); details: protein: recombinant; tags: N-terminal GST; dsDNA, one strand shown
T7 sequence: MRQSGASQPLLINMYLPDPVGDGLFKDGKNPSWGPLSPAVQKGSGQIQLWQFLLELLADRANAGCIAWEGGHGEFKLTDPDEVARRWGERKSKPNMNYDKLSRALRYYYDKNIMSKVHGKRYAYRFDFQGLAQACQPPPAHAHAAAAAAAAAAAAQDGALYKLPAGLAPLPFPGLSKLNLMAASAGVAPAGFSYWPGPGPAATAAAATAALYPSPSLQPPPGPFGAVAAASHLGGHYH
Outline: as §1

ETV5 = ETV5 (Homo sapiens, UniProt P41161 1-510); details: protein: recombinant; tags: N-terminal GST; dsDNA, one strand shown
ETV5, sequence (P41161 whole entry): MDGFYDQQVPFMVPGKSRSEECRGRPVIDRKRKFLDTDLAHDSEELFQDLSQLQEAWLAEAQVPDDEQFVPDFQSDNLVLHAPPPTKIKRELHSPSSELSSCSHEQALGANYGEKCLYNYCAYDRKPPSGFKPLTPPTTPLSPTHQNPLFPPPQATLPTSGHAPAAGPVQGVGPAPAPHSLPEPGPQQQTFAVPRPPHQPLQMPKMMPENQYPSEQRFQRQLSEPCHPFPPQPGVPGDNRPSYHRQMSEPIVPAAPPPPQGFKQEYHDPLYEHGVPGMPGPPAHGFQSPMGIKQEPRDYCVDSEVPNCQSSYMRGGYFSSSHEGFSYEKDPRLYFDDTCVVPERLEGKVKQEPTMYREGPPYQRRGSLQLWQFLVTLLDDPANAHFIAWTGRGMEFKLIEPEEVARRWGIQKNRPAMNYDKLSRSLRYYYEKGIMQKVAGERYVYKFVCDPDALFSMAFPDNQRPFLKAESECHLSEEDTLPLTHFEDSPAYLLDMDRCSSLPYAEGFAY
Outline: as §1

HSF1 = HSF1 (Homo sapiens, UniProt Q00613 1-529); details: protein: recombinant; tags: N-terminal GST; chain copies: 3; dsDNA, one strand shown
HSF1, sequence (Q00613 whole entry): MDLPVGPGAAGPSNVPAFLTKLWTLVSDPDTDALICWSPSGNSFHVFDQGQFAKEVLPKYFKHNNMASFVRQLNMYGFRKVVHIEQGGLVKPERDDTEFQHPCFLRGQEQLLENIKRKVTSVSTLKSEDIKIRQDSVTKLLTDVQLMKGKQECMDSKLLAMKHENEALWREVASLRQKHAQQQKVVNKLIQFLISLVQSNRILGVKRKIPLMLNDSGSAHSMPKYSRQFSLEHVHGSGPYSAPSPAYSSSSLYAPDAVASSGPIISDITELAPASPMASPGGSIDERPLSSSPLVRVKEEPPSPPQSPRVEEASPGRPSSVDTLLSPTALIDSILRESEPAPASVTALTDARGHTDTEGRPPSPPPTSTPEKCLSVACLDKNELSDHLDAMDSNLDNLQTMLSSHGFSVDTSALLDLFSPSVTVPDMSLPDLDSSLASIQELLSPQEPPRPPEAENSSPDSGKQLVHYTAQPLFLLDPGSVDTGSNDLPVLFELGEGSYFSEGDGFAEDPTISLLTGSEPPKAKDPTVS
Outline: as §1

SPIC = biological target: T8, SPIC (Homo sapiens, UniProt Q8N5J4 1-248); details: protein: recombinant; tags: N-terminal GST; dsDNA, one strand shown
T8 sequence: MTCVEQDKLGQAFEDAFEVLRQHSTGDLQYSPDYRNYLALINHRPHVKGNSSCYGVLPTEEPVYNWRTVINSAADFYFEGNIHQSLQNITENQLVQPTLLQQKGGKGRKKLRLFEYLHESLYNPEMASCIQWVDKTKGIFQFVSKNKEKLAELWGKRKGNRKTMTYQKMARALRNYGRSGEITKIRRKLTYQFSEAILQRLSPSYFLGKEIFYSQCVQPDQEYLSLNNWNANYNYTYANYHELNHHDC
Outline: as §1

ELF4 = ELF4 (Homo sapiens, UniProt Q99607 1-663); details: protein: recombinant; tags: N-terminal GST; dsDNA, one strand shown
ELF4, sequence (Q99607 whole entry): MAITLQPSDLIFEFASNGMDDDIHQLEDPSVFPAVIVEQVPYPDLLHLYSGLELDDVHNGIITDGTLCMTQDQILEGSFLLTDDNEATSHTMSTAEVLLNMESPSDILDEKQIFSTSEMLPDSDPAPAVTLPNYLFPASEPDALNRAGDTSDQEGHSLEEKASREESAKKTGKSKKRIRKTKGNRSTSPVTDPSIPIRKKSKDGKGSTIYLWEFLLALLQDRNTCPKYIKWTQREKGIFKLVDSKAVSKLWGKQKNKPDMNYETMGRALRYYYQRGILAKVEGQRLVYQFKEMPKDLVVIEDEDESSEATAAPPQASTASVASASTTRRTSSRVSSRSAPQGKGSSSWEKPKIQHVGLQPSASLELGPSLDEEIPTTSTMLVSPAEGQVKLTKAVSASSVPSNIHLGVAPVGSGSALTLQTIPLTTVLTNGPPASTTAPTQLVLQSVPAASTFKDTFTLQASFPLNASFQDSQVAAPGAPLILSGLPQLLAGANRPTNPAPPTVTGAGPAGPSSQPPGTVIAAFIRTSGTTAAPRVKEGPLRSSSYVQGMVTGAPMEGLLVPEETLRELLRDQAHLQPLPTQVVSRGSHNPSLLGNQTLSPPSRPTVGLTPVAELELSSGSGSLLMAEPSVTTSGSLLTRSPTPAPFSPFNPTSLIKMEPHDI
Outline: as §1

ELK4 = biological target: T9, ELK4 (Homo sapiens, UniProt P28324-2 1-405); details: protein: recombinant; tags: N-terminal GST; dsDNA, one strand shown
T9 sequence: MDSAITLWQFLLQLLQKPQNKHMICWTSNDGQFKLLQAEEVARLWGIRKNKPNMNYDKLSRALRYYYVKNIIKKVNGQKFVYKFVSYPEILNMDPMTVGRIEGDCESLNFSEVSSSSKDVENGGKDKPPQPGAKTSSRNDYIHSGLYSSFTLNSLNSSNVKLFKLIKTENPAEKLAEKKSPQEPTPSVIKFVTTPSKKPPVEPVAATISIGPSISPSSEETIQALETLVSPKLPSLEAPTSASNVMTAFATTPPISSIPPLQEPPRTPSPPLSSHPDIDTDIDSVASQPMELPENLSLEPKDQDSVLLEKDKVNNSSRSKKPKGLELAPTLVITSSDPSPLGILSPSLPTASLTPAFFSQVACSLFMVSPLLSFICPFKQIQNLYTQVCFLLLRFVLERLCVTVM
Outline: as §1

ETV2 = biological target: T10, ETV2 (Homo sapiens, UniProt O00321 1-342); details: protein: recombinant; tags: N-terminal GST; dsDNA, one strand shown
T10 sequence: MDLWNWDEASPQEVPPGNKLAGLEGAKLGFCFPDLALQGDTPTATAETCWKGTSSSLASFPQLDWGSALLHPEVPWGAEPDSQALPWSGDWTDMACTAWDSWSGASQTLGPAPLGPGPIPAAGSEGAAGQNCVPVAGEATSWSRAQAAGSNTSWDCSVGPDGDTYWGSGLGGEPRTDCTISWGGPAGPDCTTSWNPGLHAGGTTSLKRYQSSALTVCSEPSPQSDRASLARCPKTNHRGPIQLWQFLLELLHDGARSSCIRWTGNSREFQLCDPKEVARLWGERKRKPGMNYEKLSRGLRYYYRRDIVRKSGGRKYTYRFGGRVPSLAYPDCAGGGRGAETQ
Outline: as §1

ELF3 = biological target: T11, ELF3 (Homo sapiens, UniProt P78545 1-371); details: protein: recombinant; tags: N-terminal GST; dsDNA, one strand shown
T11 sequence: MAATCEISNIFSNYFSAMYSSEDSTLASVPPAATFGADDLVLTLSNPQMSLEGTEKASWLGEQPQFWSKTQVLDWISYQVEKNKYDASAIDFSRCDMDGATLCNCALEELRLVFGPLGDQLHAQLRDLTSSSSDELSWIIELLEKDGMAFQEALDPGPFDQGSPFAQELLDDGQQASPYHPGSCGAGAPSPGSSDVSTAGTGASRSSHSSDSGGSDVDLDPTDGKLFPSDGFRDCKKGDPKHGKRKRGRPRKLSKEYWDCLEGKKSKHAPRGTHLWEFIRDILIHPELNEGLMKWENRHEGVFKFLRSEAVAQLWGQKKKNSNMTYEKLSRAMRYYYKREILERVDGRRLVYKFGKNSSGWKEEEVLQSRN
Outline: as §1

CRX = CRX (Homo sapiens, UniProt O43186 1-299); details: protein: recombinant; tags: N-terminal GST; dsDNA, one strand shown
CRX, sequence (O43186 whole entry): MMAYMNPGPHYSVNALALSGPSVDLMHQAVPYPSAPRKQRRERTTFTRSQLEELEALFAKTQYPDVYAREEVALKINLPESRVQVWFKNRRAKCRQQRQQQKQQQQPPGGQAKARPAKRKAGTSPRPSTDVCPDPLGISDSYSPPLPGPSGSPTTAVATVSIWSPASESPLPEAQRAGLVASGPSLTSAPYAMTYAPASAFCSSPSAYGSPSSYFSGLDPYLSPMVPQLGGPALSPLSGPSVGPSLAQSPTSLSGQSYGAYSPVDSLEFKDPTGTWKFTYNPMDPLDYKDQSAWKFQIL
Outline: as §1

ETV1 = ETV1 (Homo sapiens, UniProt P50549 1-477); details: protein: recombinant; tags: N-terminal GST; dsDNA, one strand shown
ETV1, sequence (P50549 whole entry): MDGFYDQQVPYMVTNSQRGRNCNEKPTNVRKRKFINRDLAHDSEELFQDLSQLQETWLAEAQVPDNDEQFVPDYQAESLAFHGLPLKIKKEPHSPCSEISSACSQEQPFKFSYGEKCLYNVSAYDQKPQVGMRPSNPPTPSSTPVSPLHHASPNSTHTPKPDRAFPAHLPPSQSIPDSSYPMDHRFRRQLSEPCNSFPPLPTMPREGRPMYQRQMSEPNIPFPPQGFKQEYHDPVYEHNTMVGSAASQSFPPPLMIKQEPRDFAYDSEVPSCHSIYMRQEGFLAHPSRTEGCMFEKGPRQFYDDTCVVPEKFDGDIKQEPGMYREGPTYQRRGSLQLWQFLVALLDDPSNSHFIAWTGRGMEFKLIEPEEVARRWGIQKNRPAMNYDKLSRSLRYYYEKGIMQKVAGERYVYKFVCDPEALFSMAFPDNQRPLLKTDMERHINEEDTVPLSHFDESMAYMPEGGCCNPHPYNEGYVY
Outline: as §1

Sequence: ACATTA
- binding signal (FLI1): 1.17 fold enrichment (6-mer frequency, TF over GST control)
- binding signal (ELK1): 1.16 fold enrichment (6-mer frequency, TF over GST control)
- binding signal (GABPA): 1.17 fold enrichment (6-mer frequency, TF over GST control)
- binding signal (ERG): 1.08 fold enrichment (6-mer frequency, TF over GST control)
- binding signal (ELF1): 1.19 fold enrichment (6-mer frequency, TF over GST control)
- binding signal (EHF): 1.17 fold enrichment (6-mer frequency, TF over GST control)
- binding signal (SPI1): 1.06 fold enrichment (6-mer frequency, TF over GST control)
- binding signal (SPIB): 1.2 fold enrichment (6-mer frequency, TF over GST control)
- binding signal (ELK3): 1.08 fold enrichment (6-mer frequency, TF over GST control)
- binding signal (FEV): 1.16 fold enrichment (6-mer frequency, TF over GST control)
- binding signal (ETV5): 1.12 fold enrichment (6-mer frequency, TF over GST control)
- binding signal (HSF1): 1.2 fold enrichment (6-mer frequency, TF over GST control)
- binding signal (SPIC): 1.23 fold enrichment (6-mer frequency, TF over GST control)
- binding signal (ELF4): 1.2 fold enrichment (6-mer frequency, TF over GST control)
- binding signal (ELK4): 1.18 fold enrichment (6-mer frequency, TF over GST control)
- binding signal (ETV2): 1.25 fold enrichment (6-mer frequency, TF over GST control)
- binding signal (ELF3): 1.14 fold enrichment (6-mer frequency, TF over GST control)
- binding signal (CRX): 1.38 fold enrichment (6-mer frequency, TF over GST control)
- binding signal (ETV1): 1.29 fold enrichment (6-mer frequency, TF over GST control)
